Measured values reported in PubChem BioAssay (NCATS).
Records with an inconclusive call do not appear. A call without a number means that no potency is given here. Active and inactive are the calls of the source. Calls come from the whole dose curve; as a rule, active = well fitted curve in the direction sought with a large enough effect; inconclusive = small, poorly fitted or top-dose-only effect, or another doubt; inactive = no such curve, though single readings can be large; an effect the other way counts as inactive or inconclusive. Residues, ends and D or L forms follow the SMILES beside them. *: point of attachment. Cbz = O=C(OCc1ccccc1)*

System: not listed separately
Test: Validation screen for small molecules that induce DNA re-replication in MCF 10A normal breast cells (AID 463097); note: nearly all actives have a fitted effect of over 60% in size
Settings: MCF 10A cells, DNA re-replication phenotype imaging; series mostly up to 46.1 µM
Procedure, shortened: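 Read-out is Hoechst total nuclear intensity by fluorescence scanning imager, flagging increased high-DNA-content nuclei. Compounds were incubated with MCF 10A cells for 48 hr (37 C, 5% CO2) before 40 min staining.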
Potency is the fitted concentration of half-maximal effect.

Structure (SMILES)	Potency
COc1cc(C(O)CO)ccc1O (stereo not given)	inactive
NC(N)=NC(N)=Nc1cccc(Cl)c1	inactive
O=C(O)[C@H]1NCCC[C@H]1C(=O)O	inactive
[Li+]	inactive
C#CC(N)CCC(=O)O (stereo not given)	inactive
CCCCC[C@H](CC(=O)NO)C(=O)N[C@H](C(=O)N1CCC[C@H]1CO)C(C)C	inactive
CCCCCC[C@@H]([C@@H](C)O)n1cnc2c(N)ncnc21	inactive
N=C(N)SCCN	inactive
NC(C(=O)N[C@@H]1C(=O)N2C(C(=O)O)=C(Cl)CS[C@H]12)c1ccccc1 (stereo not given in full)	inactive
CC(=O)[C@H]1CCC2C3CC=C4C[C@@H](OS(=O)(=O)O)CC[C@]4(C)C3CC[C@@]21C (stereo not given in full)	inactive
COC(=O)C1=C(C)NC(C)=C([N+](=O)[O-])C1c1ccccc1C(F)(F)F (stereo not given)	inactive
OC1(c2ccc(Cl)cc2)CCN(Cc2c[nH]c3ccccc23)CC1	inactive
CC1CCN(CC[C@H]2CCCN2S(=O)(=O)c2cccc(O)c2)CC1	inactive
N#CC(=C(\N)Sc1ccccc1N)/C(C#N)=C(/N)Sc1ccccc1N	7.94 µM (active)
O=c1[nH]ccc2c(O)cccc12	inactive
NC1(C(=O)O)CC1	inactive
COc1ccccc1N1CCN(CCCCNC(=O)c2ccc3ccccc3c2)CC1	inactive
Cn1cc(C(F)(F)F)nc1-c1ccc(OCC(O)CNCCOc2ccc(O)c(C(N)=O)c2)cc1 (stereo not given)	inactive
Cn1c(=O)c2[nH]c(C3CCCC3)nc2n(C)c1=O	inactive

Biological target: Ubiquitin carboxyl-terminal hydrolase 2 (Homo sapiens) (UniProt O75604)
Test: qHTS Validation Assay for Inhibitors of Ubiquitin-specific Protease USP2a Using CHOP2 as the Reporter (AID 463106)
Settings: USP2a cleavage of CHOP2 reporter, enzymatic; series mostly up to 38.3 µM
Procedure, shortened: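 USP2 core (10nM final) was preincubated with compound for 30min at RT in 20mM Tris-HCl pH 8.0, 2mM CaCl2, 2mM beta-mercaptoethanol, 0.05% CHAPS. Ub-CHOP2 and reporter substrate (25nM each) were added, and fluorescence (Ex 485/Em 531nm) was read after 60min.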

Chain of Ubiquitin carboxyl-terminal hydrolase 2 (Homo sapiens) (O75604 whole entry, looked up): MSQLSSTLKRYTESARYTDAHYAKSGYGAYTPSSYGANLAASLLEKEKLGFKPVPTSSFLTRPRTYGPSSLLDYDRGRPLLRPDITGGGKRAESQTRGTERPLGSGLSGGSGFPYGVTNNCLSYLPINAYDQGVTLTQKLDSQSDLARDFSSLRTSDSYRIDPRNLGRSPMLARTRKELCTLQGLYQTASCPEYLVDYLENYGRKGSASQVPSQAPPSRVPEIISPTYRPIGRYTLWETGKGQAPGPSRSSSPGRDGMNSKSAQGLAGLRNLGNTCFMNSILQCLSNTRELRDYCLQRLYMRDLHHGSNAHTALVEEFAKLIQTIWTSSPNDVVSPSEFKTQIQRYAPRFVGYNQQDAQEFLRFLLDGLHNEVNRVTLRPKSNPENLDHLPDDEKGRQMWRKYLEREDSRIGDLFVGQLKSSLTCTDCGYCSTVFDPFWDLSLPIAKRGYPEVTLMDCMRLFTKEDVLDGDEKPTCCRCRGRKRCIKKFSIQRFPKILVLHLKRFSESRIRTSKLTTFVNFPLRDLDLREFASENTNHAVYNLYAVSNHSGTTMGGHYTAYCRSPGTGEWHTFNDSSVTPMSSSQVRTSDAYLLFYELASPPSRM

Structure (SMILES)	Potency
COc1cc(C(O)CO)ccc1O (stereo not given)	inactive
CC(C)[C@H](NC(=O)OCc1ccccc1)C(=O)N[C@H](C=O)Cc1ccccc1 (Cbz-Val-Phe-aldehyde)	inactive
NC(N)=NC(N)=Nc1cccc(Cl)c1	inactive
CCCCOC(=O)NS(=O)(=O)c1sc(CC(C)C)cc1-c1ccc(Cn2c(CC)nc3c(C)cc(C)nc32)cc1	inactive
CN1CCN(c2nc3cc(C(F)(F)F)ccc3n3cccc23)CC1	inactive
O=C(O)[C@H]1NCCC[C@H]1C(=O)O	inactive
C=CCN1CCc2c(cc(O)c(O)c2Br)[C@@H](c2ccccc2)C1	inactive
C[C@](Cc1ccc(O)c(O)c1)(NN)C(=O)O	inactive
[Li+]	inactive
COc1ccc(-c2cc3ncc(C)n3c(Nc3ncccc3C(N)=O)n2)cc1OC	inactive
C#CC(N)CCC(=O)O (stereo not given)	inactive
CCCCC[C@H](CC(=O)NO)C(=O)N[C@H](C(=O)N1CCC[C@H]1CO)C(C)C	inactive
CCCCCC[C@@H]([C@@H](C)O)n1cnc2c(N)ncnc21	inactive
N=C(N)SCCN	inactive
NC(C(=O)N[C@@H]1C(=O)N2C(C(=O)O)=C(Cl)CS[C@H]12)c1ccccc1 (stereo not given in full)	inactive
CC(=O)[C@H]1CCC2C3CC=C4C[C@@H](OS(=O)(=O)O)CC[C@]4(C)C3CC[C@@]21C (stereo not given in full)	inactive
CC1CNCCN1S(=O)(=O)c1cccc2cnccc12 (stereo not given)	inactive
COC(=O)C1=C(C)NC(C)=C([N+](=O)[O-])C1c1ccccc1C(F)(F)F (stereo not given)	inactive
OC1(c2ccc(Cl)cc2)CCN(Cc2c[nH]c3ccccc23)CC1	inactive

Structure (SMILES)	Potency
O[Si](CCCN1CCCCC1)(c1ccc(F)cc1)C1CCCCC1 (stereo not given)	inactive
CC1CCN(CC[C@H]2CCCN2S(=O)(=O)c2cccc(O)c2)CC1	inactive
N#CC(=C(\N)Sc1ccccc1N)/C(C#N)=C(/N)Sc1ccccc1N	inactive
CCCCCCCCCCCCCCC[C@H](O)[C@H](N)CO	inactive
C=CCN1CCc2c(cc(O)c(O)c2Cl)C(c2ccccc2)C1 (stereo not given)	inactive
C[C@]12C=CC(=O)C=C1CC[C@@H]1C2=CC[C@]2(C)[C@@H](C(=O)CN3CCN(c4cc(N5CCCC5)nc(N5CCCC5)n4)CC3)CC[C@@H]12	inactive
O=C(c1ccc2c(c1)OCCO2)N1CCCCC1	inactive
O=c1[nH]ccc2c(O)cccc12	inactive
O=C(O)C1=CC(=C(c2ccc(O)c(C(=O)O)c2)c2ccc(O)c(C(=O)O)c2)C=CC1=O	1.04 µM (active)
COc1cc(N)c(Cl)cc1C(=O)OCCN1CCCCC1	inactive
N#C/C(=C\c1ccc(O)c(O)c1)C(=O)NCCc1ccccc1	inactive
CCCCCCCCCC(=O)NC(CN1CCOCC1)[C@H](O)c1ccccc1 (stereo not given in full)	inactive
CC(N)=O	inactive
NC1(C(=O)O)CC1	inactive
COc1ccccc1N1CCN(CCCCNC(=O)c2ccc3ccccc3c2)CC1	inactive
CSC(N)=NCCC[C@H](N)C(=O)O	inactive
Cn1cc(C(F)(F)F)nc1-c1ccc(OCC(O)CNCCOc2ccc(O)c(C(N)=O)c2)cc1 (stereo not given)	inactive
Cn1c(=O)c2[nH]c(C3CCCC3)nc2n(C)c1=O	inactive

Biological target: DNA polymerase III PolC-type (Bacillus subtilis (strain 168)) (UniProt P13267)
Test: qHTS Validation Assay for the Inhibitors of DNA Replication in Gram-Positive Bacteria (AID 485295)
Settings: Gram-positive bacterial DNA replication assay; series mostly up to 57.1 µM
Procedure, shortened: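 Double-stranded DNA product detected by PicoGreen fluorescence after EDTA quench. Compound incubated with B. subtilis holoenzyme (PolC, beta subunit, SSB, primase) before substrate addition; primed replication of M13Gori with dNTPs and NTPs at room temperature; DMSO defines 0% inhibition.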

Chain of DNA polymerase III PolC-type (Bacillus subtilis (strain 168)) (P13267 whole entry, looked up): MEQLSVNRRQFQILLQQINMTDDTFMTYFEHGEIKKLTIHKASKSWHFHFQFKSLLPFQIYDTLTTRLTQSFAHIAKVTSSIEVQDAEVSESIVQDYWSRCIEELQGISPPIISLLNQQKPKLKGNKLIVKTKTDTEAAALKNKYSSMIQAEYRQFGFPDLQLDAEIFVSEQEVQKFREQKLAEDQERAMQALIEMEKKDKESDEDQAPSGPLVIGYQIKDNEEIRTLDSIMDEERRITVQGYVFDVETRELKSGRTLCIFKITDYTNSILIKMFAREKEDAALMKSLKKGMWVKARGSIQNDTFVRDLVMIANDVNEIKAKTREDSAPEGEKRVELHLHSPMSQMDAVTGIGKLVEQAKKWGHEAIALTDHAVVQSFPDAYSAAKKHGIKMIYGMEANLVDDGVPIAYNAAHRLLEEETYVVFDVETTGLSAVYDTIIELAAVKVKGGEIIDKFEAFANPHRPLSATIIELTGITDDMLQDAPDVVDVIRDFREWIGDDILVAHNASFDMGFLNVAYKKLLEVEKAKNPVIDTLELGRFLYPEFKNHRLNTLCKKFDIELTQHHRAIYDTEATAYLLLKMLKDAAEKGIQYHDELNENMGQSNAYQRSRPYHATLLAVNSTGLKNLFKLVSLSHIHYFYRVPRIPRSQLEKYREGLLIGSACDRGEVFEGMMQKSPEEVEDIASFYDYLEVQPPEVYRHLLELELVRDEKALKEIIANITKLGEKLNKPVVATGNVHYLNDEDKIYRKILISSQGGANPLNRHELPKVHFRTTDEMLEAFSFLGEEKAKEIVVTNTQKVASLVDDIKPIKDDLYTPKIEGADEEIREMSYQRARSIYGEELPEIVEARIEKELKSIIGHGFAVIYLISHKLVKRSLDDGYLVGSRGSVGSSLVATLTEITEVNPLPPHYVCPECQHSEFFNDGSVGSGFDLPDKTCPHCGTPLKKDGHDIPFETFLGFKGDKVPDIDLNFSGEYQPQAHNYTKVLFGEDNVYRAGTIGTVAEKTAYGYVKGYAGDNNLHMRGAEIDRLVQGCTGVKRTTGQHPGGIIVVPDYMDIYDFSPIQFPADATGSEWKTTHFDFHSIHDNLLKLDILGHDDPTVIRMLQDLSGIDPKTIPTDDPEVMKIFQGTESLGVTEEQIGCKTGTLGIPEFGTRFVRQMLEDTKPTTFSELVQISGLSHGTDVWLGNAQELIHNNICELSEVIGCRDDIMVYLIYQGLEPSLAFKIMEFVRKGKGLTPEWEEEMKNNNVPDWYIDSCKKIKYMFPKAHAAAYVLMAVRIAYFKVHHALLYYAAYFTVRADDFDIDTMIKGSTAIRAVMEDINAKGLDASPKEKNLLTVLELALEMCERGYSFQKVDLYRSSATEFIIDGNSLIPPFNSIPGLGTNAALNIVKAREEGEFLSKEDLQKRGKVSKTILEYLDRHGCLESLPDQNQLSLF

Structure (SMILES)	Potency
COc1cc(C(O)CO)ccc1O (stereo not given)	inactive
NC(N)=NC(N)=Nc1cccc(Cl)c1	inactive
CN1CCN(c2nc3cc(C(F)(F)F)ccc3n3cccc23)CC1	inactive
O=C(O)[C@H]1NCCC[C@H]1C(=O)O	inactive
C=CCN1CCc2c(cc(O)c(O)c2Br)[C@@H](c2ccccc2)C1	inactive
C[C@](Cc1ccc(O)c(O)c1)(NN)C(=O)O	inactive
[Li+]	inactive
COc1ccc(-c2cc3ncc(C)n3c(Nc3ncccc3C(N)=O)n2)cc1OC	inactive
CCCCC[C@H](CC(=O)NO)C(=O)N[C@H](C(=O)N1CCC[C@H]1CO)C(C)C	inactive
CCCCCC[C@@H]([C@@H](C)O)n1cnc2c(N)ncnc21	inactive
N=C(N)SCCN	inactive
NC(C(=O)N[C@@H]1C(=O)N2C(C(=O)O)=C(Cl)CS[C@H]12)c1ccccc1 (stereo not given in full)	inactive
CC(=O)[C@H]1CCC2C3CC=C4C[C@@H](OS(=O)(=O)O)CC[C@]4(C)C3CC[C@@]21C (stereo not given in full)	inactive
CC1CNCCN1S(=O)(=O)c1cccc2cnccc12 (stereo not given)	inactive
COC(=O)C1=C(C)NC(C)=C([N+](=O)[O-])C1c1ccccc1C(F)(F)F (stereo not given)	inactive
O[Si](CCCN1CCCCC1)(c1ccc(F)cc1)C1CCCCC1 (stereo not given)	inactive
N#CC(=C(\N)Sc1ccccc1N)/C(C#N)=C(/N)Sc1ccccc1N	inactive
CCCCCCCCCCCCCCC[C@H](O)[C@H](N)CO	inactive
C=CCN1CCc2c(cc(O)c(O)c2Cl)C(c2ccccc2)C1 (stereo not given)	inactive
O=c1[nH]ccc2c(O)cccc12	inactive
O=C(O)C1=CC(=C(c2ccc(O)c(C(=O)O)c2)c2ccc(O)c(C(=O)O)c2)C=CC1=O	3.36 µM (active)
O=C1Nc2ccc(I)cc2/C1=C/c1cc(Br)c(O)c(Br)c1	21.2 µM (active)
COc1cc(N)c(Cl)cc1C(=O)OCCN1CCCCC1	inactive
N#C/C(=C\c1ccc(O)c(O)c1)C(=O)NCCc1ccccc1	inactive
CCCCCCCCCC(=O)NC(CN1CCOCC1)[C@H](O)c1ccccc1 (stereo not given in full)	inactive
CC(N)=O	inactive
COc1ccccc1N1CCN(CCCCNC(=O)c2ccc3ccccc3c2)CC1	inactive
Cn1cc(C(F)(F)F)nc1-c1ccc(OCC(O)CNCCOc2ccc(O)c(C(N)=O)c2)cc1 (stereo not given)	inactive
Cn1c(=O)c2[nH]c(C3CCCC3)nc2n(C)c1=O	inactive
